Source: PubChem BioAssay
Sampled rows, rich in hits. Any-hit rate of the full collection: about 19%.
HT1080-NT tox = kills 2HG-producing HT-1080-NT fibrosarcoma cells; Potency, µM (doses to about 46.1 µM), usual class: cytotoxic; 360,000 compounds, 1.6% hits; HT-1080-NT fibrosarcoma viability, CellTiter-Glo ATP luminescence, 48 h;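 note: NT is the 2HG producing partner of a matched IDH1 knockdown line; nearly all actives have a fitted effect of over 55% in size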
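Viability by CellTiter-Glo luminescence after 48 h compound exposure at 37C of HT-1080-NT cells (750/well, RPMI, 5% FBS). % activity scaled between DMSO wells and medium-only wells, then curve-fitted and categorized by curve class.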
TDP1 cell noCPT = qHTS for Inhibitors of human tyrosyl-DNA phosphodiesterase 1 (TDP1): qHTS in cells in absence of CPT; DT40 Tdp1-/- hTDP1 cells, no CPT, ATP luminescence, 48 h; Potency, µM (series often up to 46.2 µM), hits mostly inhibitors; 420,000 compounds, 15% hits; AID 686978, 2013; note: nearly all actives have a fitted effect of over 55% in size
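Stably hTDP1-transfected Tdp1-null chicken DT40 cells were treated with library compounds minus camptothecin and grown for at least 48 hr at 37 °C, after which cellular ATP was quantified by luminescence.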
DT40 TDP1 CPT = growth inhibition of DT40 Tdp1-/-;hTDP1 cells with camptothecin (screen for TDP1 inhibitors); chicken DT40 Tdp1-/-;hTDP1 cells + 20 nM CPT, ATP luminescence, 48 h; Potency, µM (top dose mostly 46.2 µM), actives largely listed as inhibitors; 420,000 compounds, 12% hits; note: nearly all actives have a fitted effect of over 55% in size
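Chicken DT40 Tdp1-/- cells complemented with human TDP1, 400 cells/well, exposed to compounds plus 20 nM camptothecin for at least 48 h at 37 C; viability read as ATP content by CellTiter-Glo luminescence.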
IL-1B inflam inh = inflammasome signaling inhibition, IL-1 beta readout; 360,000 compounds, 4.7% hits; THP-1 LPS/ATP IL-1B secretion, AlphaLISA, 16 h; stronger effect = lower value; AID 743279; activity change, % at 57.5 µM; in the data active = activity change below about -50%; inconclusive = mostly about -30% to -49%
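Secreted IL-1B measured by AlphaLISA bead assay after 16 h compound exposure of THP-1 cells; compounds (final up to 57.5 uM) added 1 h before LPS (250 ng/mL) and ATP (1.25 mM) stimulation; lower signal means less secretion.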
HT1080 IDH1KD tx = kills HT-1080 cells with IDH1 knockdown | HT-1080 IDH1 knockdown viability, ATP luminescence, 48 h | Potency, µM (doses to about 46.1 µM), hits mostly cytotoxic | 360,000 compounds, 2% hits
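Knockdown cells (IDH1KD HT-1080) received compounds 2 h after plating at 750 cells/well and were kept 48 h at 37 °C in 5% FBS RPMI. A CellTiter-Glo luminescence read gave % activity for curve fitting.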
Each line names hits and unclear results; the compound was inactive in the other large screens. Unless noted, calls come from the whole dose curve; as a rule, active = well fitted curve in the direction sought with a large enough effect; inconclusive = small, poorly fitted or top-dose-only effect, or another doubt; inactive = no such curve, though single readings can be large; an effect the other way counts as inactive or inconclusive.

CC1=CC(=O)C=C(C)C1=NOC(=O)/C=C\c1ccccc1	DT40 TDP1 CPT 16µM
COc1ccc(NS(=O)(=O)c2cccc(C(=O)NCC(c3ccco3)N3CCCC3)c2)cc1 (configuration not stated)	none
Cc1ccc(-c2cc(C(=O)N3CCOCC3)c3ccccc3n2)cc1	none
COc1ccc(NC(=O)CN2CCN(c3ccccc3F)CC2)cc1	none
COc1ccc(NS(=O)(=O)c2c(C(=O)N3CCCCCC3)c(C)n(C)c2C)cc1	DT40 TDP1 CPT inconclusive, IL-1B inflam inh inconclusive
O=C(Nc1ccc(Nc2ccccc2)cc1)c1cc([N+](=O)[O-])ccc1Cl	HT1080-NT tox inconclusive, TDP1 cell noCPT 16.4µM, DT40 TDP1 CPT inconclusive, IL-1B inflam inh -67.5, HT1080 IDH1KD tx 18.4µM
C/C(=N\NC(=O)c1ccc(Cl)cc1)c1cccs1	TDP1 cell noCPT inconclusive, IL-1B inflam inh -63
Cn1nc([N+](=O)[O-])nc1Sc1nnnn1-c1cccc(C(=O)O)c1	none
Cc1[nH]c(C)c(S(=O)(=O)Nc2ccc(OC(F)(F)F)cc2)c1C(=O)N1CCCCC1	TDP1 cell noCPT 16.4µM, DT40 TDP1 CPT 20.6µM, IL-1B inflam inh inconclusive
O=C(Nc1nnc(-c2cc(Cl)ccc2Cl)o1)c1ccco1	TDP1 cell noCPT 16µM, DT40 TDP1 CPT inconclusive
Cc1ccc(CNC(=O)CS(=O)(=O)Cc2nc(-c3ccc(C)cc3)oc2C)cc1	none
Cn1nc(C(=O)N2CCCCC2)c2c1-c1ccccc1S(=O)(=O)C2	none
O=Nc1c(O)n(Cc2ccccc2)c2ccccc12	none
Cn1c(=O)c2c(nc(N/N=C/c3ccc(OC(=O)c4ccco4)cc3)n2Cc2ccccc2Cl)n(C)c1=O	TDP1 cell noCPT 8.2µM, DT40 TDP1 CPT 6.5µM
COc1cc(-c2c(C#N)c(N)nc3c2CCCC3)ccc1O	TDP1 cell noCPT 16µM, DT40 TDP1 CPT 15µM
Cn1c(=O)c2c(nc(NCCc3ccccc3)n2Cc2ccc(Cl)c(Cl)c2)n(C)c1=O	TDP1 cell noCPT 6.5µM, DT40 TDP1 CPT inconclusive (no result: HT1080-NT tox, IL-1B inflam inh, HT1080 IDH1KD tx)
CCOc1ccc(S(=O)(=O)NCCC(=O)N2CC(C)CC(C)C2)cc1 (configuration not stated)	TDP1 cell noCPT inconclusive
O=C(O)c1ccc2c(c1)N(Cc1ccccc1)C(=O)c1ccccc1S2	none
CCOc1ccc(N(CC(=O)NC2CCCC2)C(=O)CCC(=O)Nc2nccs2)cc1	IL-1B inflam inh -52
Cc1ccc(Nc2nc(NCc3ccco3)nc3nccnc23)cc1Cl	none (no result: HT1080-NT tox, IL-1B inflam inh, HT1080 IDH1KD tx)
CCCC1CC(C(=O)NC(C(C)Cl)C2OC(SC)C(O)C(O)C2O)N(C)C1 (configuration not stated)	none
C[C@@]12C(=O)Nc3cc(Cl)ccc3C(=O)N1[C@H]1c3cc(Br)ccc3OC[C@@H]1[C@@H]2c1ccccc1	HT1080-NT tox inconclusive, TDP1 cell noCPT 23µM, DT40 TDP1 CPT 15µM, HT1080 IDH1KD tx inconclusive
CCCCCCOC(=O)C(C#N)c1nc2ccccc2nc1N1CCOCC1 (configuration not stated)	TDP1 cell noCPT 18µM, DT40 TDP1 CPT inconclusive
COC(=O)c1ccc(NC(=O)CSc2nc3ncccc3[nH]2)cc1	TDP1 cell noCPT 21µM
Cc1ccccc1-n1c(SCC(=O)Nc2ccccc2Cl)nc2n[nH]c(C)c2c1=N	HT1080-NT tox inconclusive, TDP1 cell noCPT 18.4µM, DT40 TDP1 CPT 16.4µM, HT1080 IDH1KD tx inconclusive
COc1ccc(C2CC(c3ccccc3)=NN2S(=O)(=O)c2ccc(C)cc2)c(OC)c1 (configuration not stated)	TDP1 cell noCPT 7.3µM, DT40 TDP1 CPT 8.2µM
CN(Cc1ccccc1)C(CNS(=O)(=O)c1ccccc1)c1ccccc1 (configuration not stated)	TDP1 cell noCPT inconclusive, DT40 TDP1 CPT inconclusive
CN1CCN(C(=O)C[C@H]2CC[C@H]3[C@@H](COC[C@@H](O)CN3C(=O)C3CCCC3)O2)CC1	none
CC(C)n1ncc(N2CCOCC2)c(Cl)c1=O	none
C[C@H]1CN([C@@H](C)CO)C(=O)CCCn2cc(nn2)CO[C@@H]1CN(C)C(=O)Nc1ccc(F)cc1	none
COc1ccc(Cl)cc1-c1noc([C@@H]2O[C@H](CO)[C@H](O)[C@H](O)[C@H]2O)n1	DT40 TDP1 CPT inconclusive
CC(=O)Nc1ccc(C2=NNC(=Nc3cccc(S(=O)(=O)N(C)C)c3)SC2)cc1	HT1080-NT tox inconclusive, TDP1 cell noCPT 5.8µM, DT40 TDP1 CPT 6.5µM, IL-1B inflam inh -79, HT1080 IDH1KD tx inconclusive
O=C(CC1SCCNC1=O)NCc1ccccc1 (configuration not stated)	none
CCSc1nnc(NC(=O)CSc2nc3c(c(=O)n2CC)SC(C)C3)s1 (configuration not stated)	TDP1 cell noCPT 8.2µM, DT40 TDP1 CPT 13µM
COc1ccccc1CN1CCCC2(CCN(C(=O)c3cnccn3)CC2)C1	DT40 TDP1 CPT inconclusive (no result: HT1080-NT tox, IL-1B inflam inh, HT1080 IDH1KD tx)
COc1ccc(C(=O)NCC(c2cccs2)S(=O)(=O)c2ccc(C)cc2)cc1 (configuration not stated)	TDP1 cell noCPT 14.6µM, DT40 TDP1 CPT 23.1µM (no result: HT1080-NT tox, IL-1B inflam inh, HT1080 IDH1KD tx)
CCCCn1nnnc1C(c1cc2ccccc2o1)N(C)CCc1ccccc1 (configuration not stated)	TDP1 cell noCPT 20.6µM, DT40 TDP1 CPT inconclusive
CC(=O)NCCNc1ccnc(-c2ccccc2C)n1	none (no result: HT1080-NT tox, IL-1B inflam inh, HT1080 IDH1KD tx)
CS(=O)(=O)c1ccc2nc(NC(=O)CCN3C(=O)c4ccccc4C3=O)sc2c1	none
Cc1ccc(S(=O)(=O)Nc2cc3c4c(c2)CC(=O)N4CCC3)cc1	TDP1 cell noCPT inconclusive, DT40 TDP1 CPT inconclusive
Cc1ccc(-n2cccc2/C=C2/C(=N)N3C(=NC2=O)SN=C3S(C)(=O)=O)cc1	none
CCCCCCCCCCNC(=O)CCn1[nH]c(=O)c2ccccc2c1=O	none
COc1ccccc1NC(=O)NCc1ccco1	TDP1 cell noCPT inconclusive, IL-1B inflam inh -68
COC(=O)c1ccccc1NC(=O)CNc1cc(OC)c(OC)cc1C	TDP1 cell noCPT 18µM, DT40 TDP1 CPT inconclusive
